Test results: PubChem BioAssay (Tox21)
Inconclusive results are not listed. A number with no mark means an inactive call. Calls of active or inactive are those of the source. The call rests on the fitted dose curve; in most records, active means well fitted activation curve with a large enough effect in the repeat runs; inconclusive means weak or mixed curves; inactive means flat fitted curve, though single readings scatter.

Assay: A CellTox Green Cytotoxicity Assay to monitor cytotoxicity in HEK293 cells - 24 hour (AID 1224875); further: nearly all actives have a fitted effect of over 45% in size
Conditions: CellTox Green fluorescence; series mostly up to 76.8 µM; activity change: at the top concentration
Excerpt: National Center for Advancing Translational Sciences [NCATS]
NIH Chemical Genomics Center [NCGC]
U.S. Environmental Protection Agency [EPA]
National Institutes of Environmental Health Sciences [NIEHS]
National Toxicology Program [NTP]
Cell-based models are critical for drug discovery. Determining the natural cytotoxic effects resulting from test compounds is an essential research activity. A CellTox Green Cytotoxicity Assay to monitor cytotoxicity in real time of continues cell culture during 40 hours of the compound treatment was used to screen Tox21 10K library compounds in Hek293 cells. CellTox Green Cytotoxicity Assay is a nonlytic, homogeneous, biofluorescent method to measure cytotoxicity in cell culture after experimental manipulation. The assay system uses a proprietary asymmetric cyanine dye that is excluded from viable cells but preferentially stains the dead cell's DNA. […] Viable cells produce no appreciable increases in fluorescence. Therefore, the fluorescence signal produced by the binding interaction with dead cell DNA is proportional to cytotoxicity.
The mixture of Hek293 cell suspension and reagents were dispensed at 600cells/6 ul/well in 1536-well tissue culture treated black solid bottom plates using a Multidrop dispenser. After the assay plates were incubated at a 37 C/5% CO2 incubator for 5 hours, 23 nL of compounds dissolved in DMSO, positive and negative controls was transferred to the assay plate by a pintool work station. The plates were incubated at 37 C for 40 hours. The fluorescence intensity were measured at 0h, 8h, 16h, 24h, 32h and 40h time points using ViewLux plate reader during compound treatment.
On the % scale 0 is the no-effect control and ±100 the full control effect; potency means the concentration at half of the fitted maximal effect.

Structure (SMILES) | activity change | Potency
COCCC#N | -0.0223% | 
Cc1ccccc1OP(=O)(Oc1ccccc1C)Oc1ccccc1C | -3.07% | 
CCC(C)c1cccc(C(C)CC)c1O (stereo not given) |  | 38.9 µM (active)
COc1cnc(OC)n2nc(NS(=O)(=O)c3c(OCC(F)F)cccc3C(F)(F)F)nc12 | -6.43% | 
CN(C)c1ccc(N)cc1 | 29.9% | 
CCOP(=O)(Sc1ccccc1)Sc1ccccc1 | -0.747% | 
CN(C)CCc1c[nH]c2ccccc12 | -17% | 
ClSC(Cl)(Cl)Cl | 1.1% | 
CC(=O)C(Cl)C(=O)N(C)C (stereo not given) | 29.8% | 
Nc1cc(Cl)ccc1Cl | 2.63% | 
S=C=NCCc1ccccc1 |  | 43.7 µM (active)
CC[N+]1(CC)CCC(OC(=O)C(O)(c2ccccc2)c2ccccc2)C1 (stereo not given) | -8.17% [at 35.3 µM, active compounds read high] | 
N#Cc1c[nH]cc1-c1cccc2c1OC(F)(F)O2 | 7.52% | 
CCCCN(CCCC)C(=S)S | -0.832% | 
O=S1(=O)OCC2C(CO1)C1(Cl)C(Cl)=C(Cl)C2(Cl)C1(Cl)Cl (stereo not given) | 22.6% | 
CC(C)Br | -3.22% | 
O=C(Cl)c1ccccc1F | -1.92% | 
CC1(C)[C@H](/C=C2\CCSC2=O)[C@@H]1C(=O)OCc1coc(Cc2ccccc2)c1 | 9.32% | 
O=[N+]([O-])[O-].[Tl+] | -2.01% | 
CCCCCCCc1ccc(O)cc1 |  | 43.6 µM (active)

Structure (SMILES) | activity change | Potency
CC(C)(C)c1ccc(OP(=O)(Oc2ccccc2)Oc2ccccc2)cc1 | -12.2% | 
CC(Cc1ccc(OCC(=O)O)cc1)NCC(O)c1csc(C(F)(F)F)n1 (stereo not given) | -4.18% | 
[C-]1=CC=CC1.[Cl][Zr+2][Cl].c1cc[cH-]c1 | -0.0942% | 
c1ccc2nc(N3CCNCC3)ccc2c1 | -1.93% [at 35.3 µM, active compounds read high] | 
CC(C)N(C(=O)SC/C(Cl)=C/Cl)C(C)C | 25.6% | 
CCCCON=O | -0.291% | 
CSSC | -13.1% | 
CNC(=O)CSP(=O)(OC)OC | -12% | 
COC(=O)N(OC)c1ccccc1COc1ccn(-c2ccc(Cl)cc2)n1 | 1.07% | 
CCCCCON=O | -5.86% | 
O=S(=O)(NS(=O)(=O)C(F)(F)F)C(F)(F)F | 6.18% | 
CCCN | -1.03% | 
CCCC[N+]1(C)CCCC1 (tested in a mixture with another compound) | -11.2% | 
O=[N+]([O-])c1cccc2cccc([N+](=O)[O-])c12 | -11.7% | 
Nc1nc(N)c(N)c(N)n1 |  | 49.2 µM (active)
CCC(C)Br (stereo not given) | 2.03% | 
CCOP(=S)(NC(C)C)Oc1ccccc1C(=O)OC(C)C (stereo not given) | 7.56% | 
N#CC(C#N)=NNc1cccc(Cl)c1 | -1.56% | 
N#Cc1c2ccccc2cc2ccccc12 | -5.01% | 
C[N+]1(C)[C@@H]2CC[C@H]1CC(OC(=O)C(CO)c1ccccc1)C2 (stereo not given in full) | -4.15% [at 35.3 µM, active compounds read high] | 
